PubChem BioAssay AID686978 (National Center for Advancing Translational Sciences (NCATS), 2013)
Several values for one entry are separate records, joined by “and”; a condition that tells them apart may be missing. Equal values may be shown once. The whole screen tested about 420,000 compounds, of which about 64,000 (15%) were called active. Another 27% or so got no clear call; they are omitted. Calls follow the shape of the dose curve; as a rule, active = well fitted inhibition curve with a large enough effect; inconclusive = small, poorly fitted or top-dose-only effect; inactive = flat fitted curve, though single readings scatter. This excerpt belongs to a sample that is enriched for actives.

experiment: qHTS for Inhibitors of human tyrosyl-DNA phosphodiesterase 1 (TDP1): qHTS in cells in absence of CPT; details: DT40 Tdp1-/- hTDP1 cells, no CPT, ATP luminescence, 48 h; series mostly up to 46.2 µM; activity change, negative = growth inhibition: at the top concentration; also: nearly all actives have a fitted effect of over 55% in size
Description: Human tyrosyl-DNA phosphodiesterase 1 (TDP1) is a novel repair gene, and we propose to use it as a new target for anticancer drug development. TDP1 is not an essential protein, but under treatment with topoisomerase I poison (camptothecin: CPT), TDP1 works as a critical factor for cell survival. To directly identify novel TDP1 inhibitors active in a cellular environment, we have knocked-out the Tdp1 gene in chicken DT40 cells (Tdp1-/-) and generated a complemented counterpart cells that contains a stable transfection of the human TDP1 gene (Tdp1-/-;hTDP1 cells). For the primary screen, Tdp1-/-;hTDP1 cells will be exposed to small molecules in the presence or absence of CPT, and their growth kinetics will be evaluated after 48 hours by measuring ATP activity. […] The hit compounds will then be evaluated in the presence or absence of CPT using Tdp1-/- cells. […] In tertiary assays, biochemical gel-based assays will be used to assess whether the hit compounds specifically target TDP1.
To this end, we have screened this cell line against the MLSMR in two primary screens. In one screen we add CPT and in the other we screen in the absence of CPT; this AID represents the screen where CPT was absent.
NIH Chemical Genomics Center [NCGC]
NIH Molecular Libraries Probe Centers Network [MLPCN]
Assay Submitter (PI): Yves Pommier, NCI
DT40-hTDP1 cells without 20 nM Camptothecin (add 20 microL of DMSO in 1 L of cell culture medium) were dispensed at 400 cells/5microL/well in tissue culture treated 1536-well white wall/solid bottom assay plates (Greiner Bio-One North America, NC, U.S.A.) using a Multidrop Combi 8 channel dispenser (Thermo Fisher, Waltham, MA, USA). 23 nL compounds and controls were transferred using the pin tool (Kalypsys, San Diego, CA, USA) to the assay plates. The assay plates were then incubated at 37 masculineC for a minimum 48 hr. Three microL of Cell Titer Glo solution was added to the plates and incubated at RT in dark for 30 min. Luminescence was read using ViewLux (Perkin Elmer) with 1 sec exposure slow speed, high gain and 2x binning.
% is scaled to controls: 0 for no effect and ±100 for the full control effect; potency is read from the fitted curve at half-maximal effect.

Row | Structure (SMILES) | activity change, negative = growth inhibition | Potency
1 | O=c1oc2ccccc2c(O)c1C(c1ccccc1O)c1c(O)c2ccccc2oc1=O | -17.6% [at 9.04 µM] (inactive) | –
2 | CCOP(=O)(OCC)C(Nc1cccc(C)c1)c1ccc(F)cc1 (centres undefined) | – | 16.4 µM (active)
3 | Cc1ccc(-c2cc(C(=O)N3CCC4(CC3)OCCO4)no2)cc1 | -26.7% (inactive) | –
4 | O=C1NC(=O)N(CCc2ccc(F)cc2)C(=O)/C1=C/C=C/c1ccccc1 | – | 6.51 µM (active)
5 | CN1C2CC3CC1C(O3)C2O (centres undefined) | 1.96% (inactive) | –
6 | COC(=O)C1=C(c2c(C)noc2C)C[C@@H]2CC[C@H]1N2C(=O)NCc1ccc2c(c1)OCO2 | -20.5% (inactive) | –
7 | COc1ccc(NC(=O)N2CCC3(CC2)OCCO3)c(OC)c1 | 7.95% (inactive) | –
8 | O=C1NC(=O)N(Cc2ccco2)C(=O)/C1=C\c1cccn1CCOc1ccccc1 | -1.44% (inactive) | –
9 | CC=C(C)C(=O)OC1CCN2CC=C(COC(=O)C(O)(C(C)OC)C(C)(C)O)C12 (centres undefined) | 1.67% (inactive) | –
10 | C#C[C@]1(O)CC[C@H]2[C@@H]3CCC4=C/C(=N/O)CC[C@@H]4[C@H]3CC[C@@]21CC | – | 21.1 µM (active)
11 | Fc1ccc(C(OCCN2CCN(C/C=C\c3ccccc3)CC2)c2ccc(F)cc2)cc1 | – | 6.68 µM (active)
12 | Cc1cccc(-n2c(O)c(/C=N/N3CCOCC3)c(=O)[nH]c2=S)c1 | 7.08% (inactive) | –
13 | O=C(c1cc2nc(-c3ccccc3)cc(-c3ccccc3)n2n1)N1CCC2(CC1)OCCO2 | – | 23.1 µM (active)
14 | CCCCC(=O)N/N=C/c1c(O)n(CCC2=CCCCC2)c(=O)[nH]c1=O | – | 25.9 µM (active)
15 | OC[C@@H]1CN(Cc2ccncc2)C[C@H](n2cnc3c(N4CCN(c5ccccc5)CC4)ncnc32)O1 | – | 2.91 µM (active)
16 | CC(=O)OC1C2CCC3C1(CC(O)[C@@]1(O)[C@@H](CC(O)C1(C)C)[C@]3(C)O)C[C@@]2(C)O (some centres undefined) | 0.989% (inactive) | –
17 | CN1[C@@H]2CC[C@H]1CC(OC(=O)c1cc(Cl)cc(Cl)c1)C2 (some centres undefined) | – | 13.3 µM (active) and 11.9 µM (active)
18 | CNCC[C@H](Oc1ccc(C(F)(F)F)cc1)c1ccccc1 | – | 8.41 µM (active) and 14.6 µM (active)
19 | COc1ccccc1C1=NCc2nnc(CSC)n2-c2ccc(Cl)cc21 | -17% (inactive) | –
20 | COc1cc(C(c2c(O)c3ccccc3oc2=O)c2c(C)n(C)n(-c3ccccc3)c2=O)ccc1O (centres undefined) | – | inactive
21 | O=c1c2ccccc2nc(-c2ccccc2)n1-c1ccccn1 | -2.29% (inactive) | –
22 | CCN(CC)C(=O)Oc1ccc(NC(=O)N2CCOCC2)cc1 | -9.37% (inactive) | –
23 | O=c1[nH]c(=O)n(-c2ccc(F)cc2)c(O)c1C=NCCN1CCCCC1 | 4.02% (inactive) | –
24 | CCOC(=O)c1c(C)c(C(=O)N2CCC3(CC2)OCCO3)c(C)n1CC | 4.35% (inactive) | –
25 | Clc1cccc(Cl)c1Cl | 11.4% (inactive) | –

Row | Structure (SMILES) | activity change, negative = growth inhibition | Potency
26 | CN(C)C(=O)NC(O)C(Cl)(Cl)Cl (centres undefined) | 0.9% (inactive) | –
27 | COC(=O)CN(CCCl)P1(=O)OCCCN1CCCl (centres undefined) | -9.44% (inactive) | –
28 | OCC#CC[N+]1(CC#Cc2ccccc2)CCCC1 | 26.8% (inactive) | –
29 | NCC(O)c1ccc(O)cc1 (centres undefined) | – | inactive
30 | CCCCC(=O)N/N=C/c1c(O)n(-c2ccccc2)c(=O)[nH]c1=O | -10.2% (inactive) | –
31 | Fc1ccc(N2CCN(Cc3ccc4c(c3)OCO4)CC2)cc1 | -7.95% (inactive) | –
32 | C[C@]12CCCCC1=CC(=O)C1C2CC[C@@]2(C)C1C[C@@H](F)[C@@H]2O (some centres undefined) | – | 16.4 µM (active)
33 | O=C(COC(=O)Cc1ccccc1)Nc1ccc(F)cc1 | 1.09% (inactive) | –
34 | CC1CCCCN1Cc1cccnc1 (centres undefined) | -1.31% (inactive) | –
35 | CC(CC(C#N)(c1ccccc1)c1ccccc1)N1CCCCC1 (centres undefined) | -3.92% (inactive) | –
36 | O=C(CCCn1c(=O)[nH]c2cc(Cl)ccc2c1=O)N1CCC2(CC1)OCCO2 | -6.95% (inactive) | –
37 | CC1=CC(=Cc2sc3ccccc3[n+]2C)C=C(C)O1 | – | 0.0164 µM (active)
38 | COC1CC(OC2CC[C@@]3(C=O)C4CC[C@]5(C)C(C6=CC(=O)OC6)CC[C@@]5(O)C4CC[C@]3(O)C2)OC(C)C1O (some centres undefined) | – | 0.92 µM (active)
39 | CC[C@]1(O)C(=O)OCc2c1cc1n(c2=O)Cc2cc3ccccc3nc2-1 | – | 0.0211 µM (active)
40 | CN(C)CCCN=Cc1c(O)n(Cc2ccco2)c(=O)[nH]c1=O | -1.96% (inactive) | –
41 | O=C(NCC(c1cccnc1)N1CCN(c2ccccc2)CC1)Oc1ccccc1 (centres undefined) | -19.5% (inactive) | –
42 | CCN(N=Nc1nonc1OC)c1nonc1OC | -6.66% (inactive) | –
43 | CNC(=O)Nc1ccc(C(O)(C(=O)OC)C(F)(F)F)cc1 (centres undefined) | -2.08% (inactive) | –
44 | CCOP(=O)(OCC)C(NC(=O)c1ccc(C)cc1)C(Cl)(Cl)Cl (centres undefined) | -1.8% (inactive) | –
45 | CC(=NCC1CCCO1)c1c(O)n(-c2ccccc2)c(=O)[nH]c1=O (centres undefined) | -17.7% (inactive) | –
46 | NS(=O)(=O)c1ccc(CCNC(=O)c2ccc(Cl)c(S(=O)(=O)N3CCCCCC3)c2)cc1 | – | 23.1 µM (active)
47 | OC1/C(=C/c2ccc(C(F)(F)F)cc2)N2CCC1CC2 (centres undefined) | -13% (inactive) | –
48 | c1cc2c(cc1[C@H]1OC[C@H]3[C@@H]1CO[C@@H]3c1ccc3c(c1)OCO3)OCO2 | -21% (inactive) | –
49 | O=C(O)CCn1cc(C=C2C(=O)NC(=S)NC2=O)c(-c2cccc(Br)c2)n1 | -1.85% (inactive) | –
